POLK inh = inhibitors of human DNA polymerase kappa; Q9UBT6; purified Pol kappa, fluorescent DNA synthesis assay, 10 min; Potency, µM (series often up to 107 µM), without a hit: at the highest dose activity, negative = inhibition, most hits filed as inhibitors; actives 0.53% (n = 400,000); AID 588579; note: % is set by controls: 0 for no effect and ±100 for the full control effect
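First, compounds were pin-transferred onto 10 nM Pol kappa. After 15 min at room temperature, substrate was added to 50 nM final. Fluorescence was then measured kinetically at 0 and 10 min.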
FEN1 inhibitor = inhibitors of human flap endonuclease 1. Potency, µM (doses to about 114 µM), for the others: top-dose activity change, negative = inhibition, usual class: inhibitors. Recombinant FEN1 flap cleavage, fluorescence, 15 min. actives 0.35% (n = 390,000). P39748. AID 588795; note: % is set by controls: 0 for no effect and ±100 for the full control effect; nearly all actives have a fitted effect of over 65% in size
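FEN1 at 10 nM, compound pretreatment for 15 min (room temperature), 50 nM final substrate to initiate; endpoint reads at 0 and 15 min; DMSO-only plates used as vehicle background.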
Pol iota inh = DNA polymerase iota (human) inhibition; Pol iota fluorescent replication assay, 10 min; Potency, µM (titrated, usually from 115 µM), for the others: at the highest dose activity, negative = inhibition, hits mostly inhibitors; actives 1% (n = 390,000)
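Pol iota at 10 nM preincubated 15 min with compounds at room temperature; reaction started with fluorescent substrate, 50 nM final. Fluorescence read kinetically at 0 and 10 min; buffer-only wells as negative control.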
WRN helicase inh = WRN helicase (human) inhibition; WRN helicase unwinding, fluorescent forked duplex, kinetic; Potency, µM (doses to about 114 µM), inactives show top-dose activity change, negative = inhibition, actives largely listed as inhibitors; actives 0.46% (n = 360,000); AID 651768; note: % is set by controls: 0 for no effect and ±100 for the full control effect; nearly all actives have a fitted effect of over 55% in size
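Kinetic red-fluorescence monitoring (525/598 nm) tracks WRN helicase activity after 100 nM fluorophore-quencher forked duplex and 2 mM ATP are added to 20 nM enzyme pretreated 15 min at room temperature with compound.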
Pol beta inh = DNA polymerase beta (human) inhibition | actives 1.3% (n = 340,000) | Pol beta primer extension/strand displacement, fluorescence kinetic | P06746 | Potency, µM (series often up to 114 µM), without a hit: at the highest dose activity change, negative = inhibition, usual class: inhibitors; note: % is set by controls: 0 for no effect and ±100 for the full control effect
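Pol beta (10 nM) was preincubated with compound for 15 min at room temperature. The reaction was then started with 50 nM substrate and read immediately and after a further 10 min at room temperature.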
Pol eta inh = blocks human DNA polymerase eta activity; Q9Y253; recombinant Pol eta, fluorescent DNA replication assay; Potency, µM (titrated, usually from 114 µM), for inactives: at the highest dose activity change, negative = inhibition, most hits filed as inhibitors; actives 1.2% (n = 390,000); note: % is set by controls: 0 for no effect and ±100 for the full control effect
Target sequence (Q9Y253 whole entry, looked up): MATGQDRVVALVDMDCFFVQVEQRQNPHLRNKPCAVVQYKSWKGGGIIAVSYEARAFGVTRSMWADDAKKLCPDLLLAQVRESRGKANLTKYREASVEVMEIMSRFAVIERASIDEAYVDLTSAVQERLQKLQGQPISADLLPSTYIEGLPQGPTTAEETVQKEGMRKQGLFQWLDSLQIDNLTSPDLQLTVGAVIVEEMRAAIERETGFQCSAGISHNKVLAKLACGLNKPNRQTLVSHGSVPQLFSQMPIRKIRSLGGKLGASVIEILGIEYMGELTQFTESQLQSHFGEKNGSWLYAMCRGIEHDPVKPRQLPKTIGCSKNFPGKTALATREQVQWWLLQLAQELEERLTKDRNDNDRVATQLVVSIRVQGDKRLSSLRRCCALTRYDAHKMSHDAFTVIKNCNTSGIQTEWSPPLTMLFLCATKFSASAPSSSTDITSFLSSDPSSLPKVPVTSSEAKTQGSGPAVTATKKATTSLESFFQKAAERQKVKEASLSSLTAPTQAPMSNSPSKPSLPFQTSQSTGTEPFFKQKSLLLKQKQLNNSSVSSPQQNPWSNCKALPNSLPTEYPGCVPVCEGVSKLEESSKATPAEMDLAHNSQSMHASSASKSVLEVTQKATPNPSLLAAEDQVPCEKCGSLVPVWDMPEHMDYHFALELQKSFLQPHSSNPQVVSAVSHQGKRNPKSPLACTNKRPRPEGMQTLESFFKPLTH
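Pol eta (10 nM) was preincubated with compounds for 15 min at room temperature, after which fluorescent replication substrate (50 nM final) was added to start the reaction. Fluorescence was read kinetically at 0 and 10 min.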
Starred values were filed as active, the others as inactive; ? = inconclusive; / = no result shown; [ ] = remark or other dose. The list is not random: actives were taken first. Their share in the collection is about 2.4%. Calls come from the whole dose curve; as a rule, active = well fitted curve in the direction sought with a large enough effect; inconclusive = small, poorly fitted or top-dose-only effect, or another doubt; inactive = no such curve, though single readings can be large; an effect the other way counts as inactive or inconclusive. Potency is the fitted concentration of half-maximal effect.

SMILES | POLK inh | FEN1 inhibitor | Pol iota inh | WRN helicase inh | Pol beta inh | Pol eta inh
NC(=O)[C@@H]1CCCCNc2c(I)cc([N+](=O)[O-])cc2C(=O)N[C@@H](CCC(=O)O)C(=O)N[C@@H](CO)C(=O)N1 | 50.1µM* | -3.1% | 17.8µM* | ? | 0.1% | 6.31µM*
COC(=O)C1=C[C@@H](C(=O)OC)C2C3=C(C(=O)[C@]2(C)NC(=O)c2ccccc2)[C@H](C)n2c(=O)n(-c4ccccc4)c(=O)n2[C@@H]3C1 (some centres not stated) | -11.4% | 2.9% | -18.6% | / | / | /
CCCC[C@@H](C=O)NC(=O)[C@H](CC(C)C)NC(=O)OCc1ccccc1 | 2.9%[19.4 µM] | / | / | / | / | /
COc1ccc2c(Sc3ccccc3)c(C(=O)NCCc3ccc(Cl)cc3)[nH]c2c1 | 2.2% | 11.9% | 22.8% | / | -2.0% | -16.2%
N#C/C(=C(/O)COC(=O)CCc1ccc(S(=O)(=O)N2CCOCC2)cc1)c1nc2ccccc2[nH]1 | -23.1% | 5.0% | -11.8% | -28.2% | 35.5µM* | 14.1µM*
CNS(=O)(=O)c1ccc2nc(NC(=O)/C=C/c3ccco3)sc2c1 | ? | -23.8% | 50.1µM* | -9.2% | ? | -1.4%
COc1ccc(/C=N/NC(=O)c2ccccc2O)cc1Cn1cc([N+](=O)[O-])cn1 | -3.7% | -3.7% | -6.6% | -9.1% | 56.2µM* | 17.9%
COc1ccc(S(=O)(=O)/N=C2/NC(=O)/C(=C\c3ccco3)S2)cc1 | ? | 2.4% | ? | -27.1%[57.1 µM] | 25.1µM* | 17.8µM*
CCOc1cc2c(C#N)c(N(CC)CC)nc(N)c2c(N)n1 | -4.7% | 6.6% | 10µM* | -5.8%[57.1 µM] | / | -15.9%
COc1cc(/C=C2\SC(N)=NC2=O)ccc1OCC(=O)Nc1ccc(C)cc1 | -41.9% | -20.0% | 79.4µM* | -9.4%[11.6 µM] | 3.55µM* | ?
O=C(NCCc1c[nH]c2ccccc12)c1ccc2nc[nH]c2c1 | -21.7% | 4.9% | ? | -17.5% | / | 50.1µM*
CS/C(N)=C(C#N)/C(C#N)=C(\N)SC | -18.2%[60.1 µM] | / | / | / | / | /
N#Cc1c(N(CCO)CCO)nc(N)c2c(N)nc3c(c12)CC(=O)N3Cc1cccs1 | -8.8% | -23.9% | 3.55µM* | -14.0% | 1.8% | 39.8µM*
COc1ccc(-c2nc3ccc(N4CCCC4)cc3c(=O)[nH]2)cc1OC | -3.2% | ? | ? | ? | 39.8µM* | ?
COc1ccccc1-c1nc2c(c(SCC(=O)Nc3ccccc3F)n1)Cc1c(CO)cnc(C)c1O2 | -10.1% | 11.0% | 4.0% | / | 79.4µM* | -0.9%
COc1ccc(C(=O)CSc2nc(C)cc(=O)[nH]2)cc1 | 2.0% | -2.0% | 10.3% | -0.5% | 4.9% | 12.5%
Cc1cc(Nc2ccc(O)cc2)ccc1N | -26.1% | ? | 20µM* | / | / | /
COc1cccc(OC)c1-c1nn2c(-c3cc(-c4ccccc4)n[nH]3)nnc2s1 | 28.2µM* | 28.2µM* | 28.2µM* | 39.8µM* | ? | 6.31µM*
O=C(CN1C(=O)CCSc2ccc(S(=O)(=O)N3CCCC3)cc21)Nc1cccc(F)c1 | -7.2%[60.1 µM] | 20.8% | ? | / | -19.8% | 6.7%
Cc1ccc(NC(=O)NNC(=O)c2cc3ccccc3cc2O)cc1 | -17.0% | -5.0% | -24.3% | -5.5% | ? | -12.1%
Cc1cnc(NC(=O)CSc2nnc(Cc3ccccc3)o2)s1 | -7.4% | 0.1% | 70.8µM* | -8.6%[57.1 µM] | -0.7% | -9.9%
COc1ccc(/C=C2\SC(=S)N(CCC(=O)N3CCCCC3CCO)C2=O)cc1 (configuration not stated) | ? | -18.1% | 28.2µM* | -30.0% | ? | ?
Cc1cc(C)c2nc(Cl)c(CN(Cc3ccco3)C(=O)Nc3ccccc3C)cc2c1 | -8.1% | -3.3% | 89.1µM* | -12.7% | 0.9% | -7.3%
Cc1ccc(-c2nn3c(C)nnc3s2)cc1NC(=O)c1ccc(Br)o1 | 12.3% | 1.4% | -22.0% | -0.5% | -1.5% | -6.0%
Cc1c(Cl)c(=O)oc2cc(OCC(=O)N3CCCC(C)C3)ccc12 (configuration not stated) | 3.9% | 10.1% | 8.5% | -29.5% | / | -9.9%
SMILES | POLK inh | FEN1 inhibitor | Pol iota inh | WRN helicase inh | Pol beta inh | Pol eta inh
CCc1ccc(/C=C2/SC(=S)N(CCCC(=O)Nc3ccccc3C(=O)O)C2=O)cc1 | -28.4% | -16.6% | -11.8% | ? | 50.2% | 79.4µM*
NCC[C@H](O)C(=O)N[C@@H]1C[C@H](N)[C@@H](O[C@H]2O[C@H](CN)CC[C@H]2N)[C@H](O)[C@H]1O[C@H]1O[C@H](CO)[C@@H](O)[C@H](N)[C@H]1O | 3.5%[19.4 µM] | / | / | / | / | /
O=C(CSc1nn(-c2ccccc2)c(=S)s1)Nc1ncccn1 | -5.1% | -7.7% | 27.0% | -9.3% | 0.8% | 4.2%
O=C(/C=C/c1c(F)cccc1Cl)N1CCOCC1 | 4.9% | -0.2% | 17.7% | 4.6% | 31.6µM* | -18.6%
O=C(O)/C(=C\c1cccc(F)c1)c1ccc(S(=O)(=O)N2CCCC2)s1 | -6.0% | 0.4% | -21.3% | -5.4% | / | ?
CCC(=O)Nc1cc2c3c(c1)CCN3C(=O)CC2 | 79.4µM* | -17.0% | ? | 3.8% | 37.5% | 7.7%
Cc1ccc(-c2ccc(/C=N/NC(=S)Nc3ccccc3)o2)cc1[N+](=O)[O-] | -8.8% | 1.1% | 31.8%[58.9 µM] | -11.0% | 17.8% | -1.0%
COc1ccc2c(c1)c(=O)oc1cc(OCC(=O)N3CCC(C)CC3)ccc12 | ? | ? | 17.8µM* | ? | 22.4µM* | 79.4µM*
CCC1CC=CC2C1C(=O)N(Cc1ccccc1)C2c1cccc([N+](=O)[O-])c1 (configuration not stated) | 8.2% | 3.9% | 4.4% | / | / | /
COCCNC(=O)c1cc(Sc2nnc(C)s2)nc2ccccc12 | / | / | / | / | 3.0% | /
CC1(C)NC(=O)N(CN2C(=O)NC(C)(C)C2=O)C1=O | 1.6% | -1.7% | -3.5% | 4.6% | 79.4µM* | -7.7%
Clc1ccc2c(N/N=C/c3ccccc3Br)ccnc2c1 | 0.0% | -35.4% | -11.5% | ? | 22.4µM* | -0.9%
CC(C)[C@H](NC(=O)[C@H](CC(=O)O)NC(=O)CNC(=O)[C@@H](N)CCCN=C(N)N)C(=O)O | 11.9%[60.1 µM] | / | / | / | / | /
CCOc1ccc2[nH]c(=O)c(CN(Cc3ccco3)Cc3nnnn3Cc3ccccc3)cc2c1 | -12.0% | -5.7% | -15.7% | -18.6% | -17.8% | -9.0%
C=CCOc1cccc(/C=C2\C(=O)N(Cc3ccc(C)cc3)C(C)=C2C(=O)OC)c1 | -4.5% | -19.9% | -8.1% | -9.2% | ? | -7.4%
CC(C)(C)c1nnc(NS(=O)(=O)c2cc(Cl)ccc2Cl)s1 | -10.9% | -4.3% | 0.4% | -1.6% | 1.7% | -2.2%
O=C1Cc2cc(S(=O)(=O)N3CCNCC3)ccc2N1 | -0.9% | -0.1% | 31.6µM* | 3.5%[11.6 µM] | / | ?
Cc1ccc2c(=O)cc(C(=O)NCCc3ccc(S(N)(=O)=O)cc3)oc2c1 | -90.2% | -21.1% | 44.7µM* | ? | ? | 22.4µM*
COc1ccc2[nH]c(CCc3nc4c(OC)c(OC)ccc4[nH]3)nc2c1OC | -2.1% | 8.9% | 59.8% | / | / | /
CCNc1ncc2nc(C)c(=O)n(C3CC3)c2n1 | 0.3%[60.1 µM] | / | / | / | / | /

Screening data from PubChem.
